According to PubChem BioAssay (NCI):
Compounds without any hit were thinned out: in the full panel of roughly 83,000, 20% have a hit.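 Single-concentration screen, 48 h exposure, 96-well plates. Endpoint: percent growth. Below 10 = active.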 Activity calls are given as the source filed them.

Each compound was assayed on NCI-H226 lung (assay: NCI-60 one-dose screen, 48 h (100 = growth as untreated, 0 = no growth, -100 = all killed)). Details: 10 µM unless noted.

SMILES	growth
CCOc1nc(-c2ccccc2)cc2c(O)c(C(=O)N/N=C/c3ccc(O)cc3O)[nH]c(=O)c12	26.4% (inactive)
O=C(O)c1ccc(NC(=O)c2ccc(-c3cccc([N+](=O)[O-])c3)o2)cc1	89.3% (inactive)
Cc1ccc(NS(=O)(=O)c2ccc(-c3cnc(C4CC4)o3)cc2)cc1C	47.6% (inactive)
O=c1ccccc(-c2ccc(-c3ccco3)cc2)c1O	21.7% (inactive)
CC(C)CC1C(=O)N2CCC[C@H]2C2(O)O[C@](NC(=O)C3C=C4c5cccc6[nH]c(Br)c(c56)C[C@H]4N(C)C3)(C(C)C)C(=O)N12 (stereo partly specified)	59.5% (inactive)
C=CC(=O)Nc1cccc(-c2nc(SC)nc(NCCN3CCOCC3)c2C#N)c1	97.1% (inactive)
CC(C)c1c(C(=O)c2ccccc2)c(-c2ccccc2)c(-c2ccc(F)cc2)n1CC[C@@H](O)C[C@@H](O)CC(=O)O	62.2% (inactive)
O=S(=O)(Nc1ccc(NS(=O)(=O)c2ccccc2)c(Cl)c1)c1ccccc1	102% (inactive)
O=C(N=Nc1c(O)[nH]c2ccccc12)c1cc(-c2ccccc2)on1	96.8% (inactive)
O=C1NC(=S)NC(=O)C1CC(=O)n1c(-c2ccccc2)nc2ccccc21	86.1% (inactive)
Cn1c(O)c(N=NC(=O)c2cc(-c3ccccc3)on2)c2ccccc21	88.4% (inactive)
CN1CCN(Cc2ccc(NC(=O)c3cncc(C#Cc4cncn5ccnc45)c3)cc2C(F)(F)F)CC1	34.4% (inactive)

Each compound was assayed on NCI-H322M lung in the same assay as above. Details: 10 µM unless noted.

SMILES	growth
c1csc(C2=NN3C(C2)c2ccccc2OC3c2ccncc2)c1 (stereo unspecified)	93.1% (inactive)
CC1=CC(C)(C)Nc2ccc(Cc3ccc4c(c3)C(C)=CC(C)(C)N4)cc21	113% (inactive)
CCCCn1c(-c2ccc(C(=O)O/N=C(\N)c3ccc4ccccc4c3)cc2)nc(-c2ccccc2)c1-c1ccccc1	80.8% (inactive)
O=C(Nc1ccc(Cl)cc1)c1cc2cc(F)ccc2cc1O	18.7% (inactive)
Cn1cc(-c2nonc2-c2cn(C)c3ccc(F)cc23)c2cc(F)ccc21	97.3% (inactive)
CCN(CC)S(=O)(=O)c1ccc(OC)c(NC(=O)c2[nH]c(C)c3c2CCCCC3=O)c1	44% (inactive)
COc1cccc(-c2nc3sccn3c2-c2ccnc(NCCCNS(=O)(=O)c3cccc(F)c3)c2)c1	72% (inactive)
COc1cc(/C=C/c2cc(/C=C/c3ccc(O)c(OC)c3)n(-c3c(C)cccc3C)c(=O)n2)ccc1O	15.9% (inactive)
COc1cccc(-c2nc(SCC(=O)Nc3ccc(C(=O)/C=C/c4ccc(OC)c(OC)c4)cc3)[nH]c(=O)c2C#N)c1	76.3% (inactive)
Cc1cc(C)c2nc3nc(C)cc(C)c3c(N)c2c1	40.9% (inactive)
FC(F)(F)c1ccc(-c2cn3nc(-c4c[nH]c5ccc(Br)cc45)sc3n2)cc1	85.5% (inactive)
CC(=O)O[C@H]1[C@@H]2OC(=O)C(CSc3ccccc3)[C@@H]2C[C@H]2O[C@]2(C)CC/C=C(\C)CCC[C@@H]1C (stereo partly specified)	38% (inactive)
Cc1cc(C)nc(SC2=C(Nc3ccc(O)cc3)C(=O)N(Cc3ccccc3)C2=O)n1	108% [40 µM] (inactive)
COC(=O)c1ccc(Cn2cnc3c(N)ncnc32)cc1	106% (inactive)
CCOc1nc(-c2ccccc2)cc2c(O)c(C(=O)O)[nH]c(=O)c12	147% (inactive)
COc1ccc(Nc2nc(SC)nc(-c3cccc([N+](=O)[O-])c3)c2C#N)cc1	65.8% (inactive)
CN(C)[C@@H]1C(=O)C(C(=O)NCc2nc3[nH]cnc(=S)c3[nH]2)=C(O)[C@@]2(O)C(=O)C3=C(O)c4c(O)cccc4[C@@](C)(O)[C@H]3C[C@@H]12	37.9% (inactive)
CCOC(=O)c1sc2nc(-c3cccc(O)c3)nc(N3CCOCC3)c2c1C	70.7% (inactive)
O=C1/C(=C/c2ccccc2)SC(=S)N1CCc1ccc(O)cc1	97.1% (inactive)
OCC(O)c1nc2ccc3[nH]ncc3c2c2c1CCCC2 (stereo unspecified)	8.59% (active)

SMILES	growth
CC[C@@H]1O[C@H](O[C@@H](c2cnc[nH]2)[C@H](NC(=O)c2nc([C@H](CC(N)=O)NC[C@@H](N)C(N)=O)nc(N)c2C)C(=O)N[C@H](C)[C@H](O)[C@H](C)C(=O)N[C@@H](C(=O)NCCc2nc(-c3nc(C(=O)NCCCCN=C(N)N)cs3)cs2)[C@@H](C)O)[C@H](O[C@@H]2O[C@H](CO)[C@H](O)[C@H](OC(N)=O)[C@@H]2O)[C@H](C)[C@@H]1C	105% (inactive)
COc1cc2c(cc1-c1c(C)noc1C)ncc1nc(C3CCC(F)(F)CC3)n([C@H](C)COC(F)F)c12	42.6% (inactive)
O=C1c2c(O)cc(O)cc2-c2c(-c3ccc(O)cc3)oc3cc(O)cc1c23	65.2% (inactive)
CCN1CCN(c2nc(NCCNc3ccnc4cc(Cl)ccc34)c3ccccc3n2)CC1	42.3% (inactive)
O=S(=O)(Nc1ccc(Br)c(Cl)c1)c1ccc(-c2cnc(C3CC3)o2)cc1	39.2% (inactive)
Cc1nn(-c2cc(=O)[nH]c3ccc(Cl)cc23)c(N)c1C#N	98.2% (inactive)
Clc1ccc2c(NCCCCNc3nc(N4CCOCC4)nc4ccccc34)ccnc2c1	26.4% (inactive)
CCOc1nc(-c2ccccc2)cc2c(O)c(C(=O)N/N=C/c3ccc(O)cc3O)[nH]c(=O)c12	42.2% (inactive)
O=C(O)c1ccc(NC(=O)c2ccc(-c3cccc([N+](=O)[O-])c3)o2)cc1	95% (inactive)
Cc1ccc(NS(=O)(=O)c2ccc(-c3cnc(C4CC4)o3)cc2)cc1C	42.7% (inactive)
O=c1ccccc(-c2ccc(-c3ccco3)cc2)c1O	21.6% (inactive)
CC(C)CC1C(=O)N2CCC[C@H]2C2(O)O[C@](NC(=O)C3C=C4c5cccc6[nH]c(Br)c(c56)C[C@H]4N(C)C3)(C(C)C)C(=O)N12 (stereo partly specified)	71.8% (inactive)
C=CC(=O)Nc1cccc(-c2nc(SC)nc(NCCN3CCOCC3)c2C#N)c1	94.2% (inactive)
CC(C)c1c(C(=O)c2ccccc2)c(-c2ccccc2)c(-c2ccc(F)cc2)n1CC[C@@H](O)C[C@@H](O)CC(=O)O	58.6% (inactive)
O=S(=O)(Nc1ccc(NS(=O)(=O)c2ccccc2)c(Cl)c1)c1ccccc1	115% (inactive)
O=C(N=Nc1c(O)[nH]c2ccccc12)c1cc(-c2ccccc2)on1	111% (inactive)
O=C1NC(=S)NC(=O)C1CC(=O)n1c(-c2ccccc2)nc2ccccc21	94% (inactive)
Cn1c(O)c(N=NC(=O)c2cc(-c3ccccc3)on2)c2ccccc21	108% (inactive)
CN1CCN(Cc2ccc(NC(=O)c3cncc(C#Cc4cncn5ccnc45)c3)cc2C(F)(F)F)CC1	105% (inactive)
